Compound activity (PubChem BioAssay)
Only some compounds are listed: those with a hit (about 6.7% of all), similar ones and a draw of the others.
MCF10A rerep: DNA re-replication induction in MCF 10a cells | hit rate 2.9% among 350,000 | Potency, µM (highest dose often 46.1 µM), for inactives: top-dose activity, positive = re-replication, usual class: activators | MCF 10A DNA re-replication, Hoechst nuclear intensity, 48 h; further: % of control where 0% means no effect; nearly all actives have a fitted effect of over 50% in size
PINK1 modulator: changes PINK1 expression; PINK1 immunofluorescence, high-content cytometry, 24 h; Potency, µM (highest dose often 76.6 µM), inactives show at the top dose activation (PINK1 increase), usual class: activators; hit rate 0.2% among 410,000; AID 624263; active means well fitted activation curve with a large enough effect; inconclusive means small, poorly fitted or top-dose-only effect; cell line not stated here; further: % of control where 0% means no effect; nearly all actives have a fitted effect of over 65% in size
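Stable cell line, 250 cells/well, 12 h attachment; compounds pinned at 5 concentrations, 24 h; CCCP control. Fixed with nuclear dye, primary antibodies 12 h at 10 degrees C, secondary plus cell stain; laser-scanning cytometer read.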
KB-V1 MDR tox: kills drug-selected multidrug resistant KB-V1 cells. KB-V1 MDR cells viability, CellTiter-Glo, 72 h. Potency, µM (top dose mostly 46.1 µM), actives largely listed as cytotoxic. hit rate 3.4% among 400,000. AID 1347076; further: on the % scale 0 is the no-effect control and ±100 the full control effect; nearly all actives have a fitted effect of over 60% in size
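Following 72 h at 37 degrees C with compound, KB-V1 cell viability was read by CellTiter-Glo luminescence, medium being phenol-red-free DMEM plus 10% FBS; concentration-response parameters came from normalized, curve-fitted qHTS data.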
KB-3-1 cytotox: kills parental KB-3-1 adenocarcinoma cells. Potency, µM (highest dose often 46.1 µM), most hits filed as cytotoxic. KB-3-1 viability, CellTiter-Glo ATP luminescence, 72 h. hit rate 1.4% among 400,000; further: on the % scale 0 is the no-effect control and ±100 the full control effect; nearly all actives have a fitted effect of over 60% in size
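Cells are dispensed, compounds pinned in, plates held at 37 °C for 72 h, then CellTiter-Glo is added and luminescence read after 10 minutes. Cell line: parental KB-3-1 in phenol-red-free DMEM, 10% FBS.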
SW480 rerep: DNA re-replication induction in SW480 cells. SW480 DNA re-replication, Hoechst DNA content imaging, 48 h. Potency, µM (doses to about 46.1 µM), for inactives: at the highest dose re-replication activation, hits mostly activators. hit rate 1.8% among 340,000. AID 624297; further: % of control where 0% means no effect; nearly all actives have a fitted effect of over 55% in size
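Image-based DNA-content assay: after two days of treatment, nuclei were labelled with the DNA dye Hoechst and imaged, and hits were compounds raising the count of nuclei showing high fluorescence intensity.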
An asterisk follows results filed as active; i = inactive; ? = inconclusive; . = not tested or not shown; [ ] = remark or other dose. Unless noted, the call rests on the fitted dose curve; in most records, active means well fitted curve in the direction sought with a large enough effect; inconclusive means small, poorly fitted or top-dose-only effect, or another doubt; inactive means no such curve, though single readings can be large; an effect the other way counts as inactive or inconclusive. Potency means the concentration at half of the fitted maximal effect.

SMILES	MCF10A rerep	PINK1 modulator	KB-V1 MDR tox	KB-3-1 cytotox	SW480 rerep
O=C(c1cccs1)N1C[C@H](O)[C@@H](n2cc(C3CC3)nn2)C[C@@H]1c1ccccc1	.	-2%	i	i	.
Oc1ccccc1C1C=C(c2ccc3c(c2)OCO3)NC(c2ccc(F)c(Br)c2)N1 (centres undefined)	.	1%	.	.	.
Cc1ccc(/C=C2/NC(=O)N(Cc3ccccc3)C2=O)s1	-3%	14µM*	i	i	4%
CCc1cccc(NC(=O)CSc2ncccc2C(=O)Oc2ccccc2Cl)c1	.	-1%	.	.	.
COc1cc2ccccc2cc1C(=O)Nc1cccc(-c2nc3cc(C)c(C)cc3o2)c1	.	1%	i	i	.
NC(=S)NN=Cc1cc(-c2cccc(N)c2)ccn1	.	-1%	?	?	.
COc1cccc(-n2nnnc2SCC(=O)NC2CCCC2)c1	3%	-3%	21µM*	i	-2%
COc1ccc(-c2cc(C#N)nc(Cl)n2)cc1	?	1%	i	i	24%
Cc1c(/C=N/NC(=O)CNc2ccccc2)c2ccccn2c1C(=O)c1ccccc1	?	1%	3.7µM*	?	-14%
O=C(N/N=C/c1cccc(O)c1)c1ccc(COc2ccccc2Br)cc1	23µM*	1%	i	i	9%
COc1ccc(Nc2nc(Nc3ccc(OC)cc3)nc(-n3[nH]c(=O)c(C)c3C)n2)cc1	?	4%	1.2µM*	i	13%
CCCn1nnc(NC(=O)c2ccc(-c3cc(Cl)ccc3Cl)o2)n1	20%	14%	i	i	3%
CC(=O)c1cc(-c2ccccc2)n(CC(=O)Nc2cccc(C)c2C)c1C	-3%	-1%	i	i	-1%
O=C1NC(c2cccc3ccccc23)Nc2ccccc21 (centres undefined)	0.92µM*	7%	0.65µM*	0.41µM*	?
Cc1ccsc1/C=N\Nc1cn[nH]c(=O)c1Cl	?	-4%	2.6µM*	4.6µM*	-19%
O=C(Nc1ccccc1C(=O)N1CCCCC1)c1ccccc1C(F)(F)F	0%	-1%	i	i	2%
Cc1cnc(-n2ncc(C(=O)NCc3ccncc3)c2C2CC2)nc1-c1cccs1	.	1%	.	.	.
COc1ccc(NC(=O)c2nc(C)c(C3(C)CC(c4cccnc4)=NO3)s2)cc1 (centres undefined)	?	3%	?	4.6µM*	7.3µM*
Cc1sc2nc(SCc3ccccc3)n(Cc3ccco3)c(=O)c2c1C	9.2µM*	?	i	i	6%
O=S(=O)(NCc1nc2cccnc2n1Cc1ccccc1Cl)c1ccc2c(c1)CCCC2	.	1%	.	.	.
Brc1ccc(CSc2nnc(-c3cnccn3)n2Cc2ccco2)cc1	?	4%	9.2µM*	?	8%
COC(=O)C1=CN(c2ccc3c(c2)OCO3)C(N)=C(C#N)C1c1ccccc1 (centres undefined)	.	.	2.9µM*	7.3µM*	.
Cc1c(Cc2ccccc2)c(=O)oc2c(O)c(O)ccc12	21µM*	1%	i	?	?
Cc1ccccc1S(=O)(=O)NCC1CCCO1 (centres undefined)	-12%	0%	i	i	26µM*
Cc1ccc(S(=O)(=O)Nc2ccc(Cl)cn2)cc1	-1%	0%	i	i	4%
SMILES	MCF10A rerep	PINK1 modulator	KB-V1 MDR tox	KB-3-1 cytotox	SW480 rerep
Cc1nc2c(o1)C(=O)c1ccccc1C2=Nc1ccccc1	6.5µM*	-2%	3.3µM*	4.6µM*	4.1µM*
CCCN1C(=O)/C(=C/c2ccc(C)o2)SC1=Nc1ccc(OC)cc1	16µM*	7%	i	i	1%[9.22 µM]
Cn1c(=O)n(CC(=O)O)c(=O)c2c1nc1n2CCCN1CCc1ccccc1	5%	1%	i	i	-2%
COc1cccc(-n2nnnc2S(C)(=O)=O)c1	4.6µM*	-1%	?	?	?
COc1cc(C2NCC(c3ccc(Cl)cc3Cl)c3c2[nH]c2ccccc32)cc(OC)c1OC (centres undefined)	18µM*	3%	?	18µM*	?
COCCNC(=S)N/N=C(\C)c1ccc(OC)cc1	4%	-1%	i	i	-4%
CCCCCNCC(=O)Nc1cccc(C(=O)Nc2cccc(C(F)(F)F)c2)c1	?	-3%	23µM*	?	18%
CCc1cccc(NC(=O)c2cnc(SC)nc2-c2ccccc2)c1	.	1%	i	?	.
COc1ccc(/C=C\c2onc(C)c2S(=O)(=O)N2CCC(C(=O)Nc3ccccc3OC)CC2)cc1	.	2%	.	.	.
CCCn1nnc(NC(=O)COc2ccc(Cl)cc2)n1	8%	-1%	i	i	-2%
COc1cc(-c2nc(S(=O)(=O)c3ccc(Br)cc3)c(N3CCOCC3)o2)cc(OC)c1OC	.	2%	.	.	.
Cc1ccc(C(=O)Nc2ccc(-c3nc4ccccc4[nH]3)cc2)cc1Br	.	.	i	i	.
COc1ccc2c(c1O)-c1ccccc1CCN(C)C2	-10%	0%	i	i	-34%
COc1ccc(NC(=O)Nc2ccccc2OC)cc1	0%	-2%[38.3 µM]	i	i	1%
O=C(CNC(=O)c1ccccc1F)N/N=C/c1cccnc1	-7%	-1%	i	i	-16%
CCN(CC)c1ccc(N=Cc2c(C)[nH]c3ccccc23)cc1	18%	7%	i	i	8.2µM*
CN1CCN(c2ccc(Cl)cc2NC(=O)c2cc(=O)[nH]c3ccccc23)CC1	0%	1%	i	i	11%
O=C(Nc1cc([N+](=O)[O-])ccc1Cl)C(Sc1ccccc1)c1ccccc1 (centres undefined)	-5%	4%	15µM*	i	-3%
CCN(CC)c1ccc(/C=N/N=C(N)N)c(O)c1	4.1µM*	4%	?	?	16µM*
NC(C(=O)O)C1ON=C(Cl)C1O (centres undefined)	0%	-5%	1.6µM*	0.33µM*	?
Cc1csc(NC(=O)c2cc3c(s2)CCCCC3)n1	16µM*	8%	?	i	12%
COc1ccccc1NS(=O)(=O)c1cc(C(=O)NCC(c2ccc(F)cc2)N2CCOCC2)ccc1C (centres undefined)	3%	-2%	i	i	1%
O=C(O)COc1ccccc1C=NNc1ccc([N+](=O)[O-])cc1S(=O)(=O)Nc1ccc(Cl)cc1	2.1µM*	7%	i	i	-3%
Cc1cccc(S(=O)(=O)c2c(N)n(/N=C/c3ccco3)c3nc4ccccc4nc23)c1	?	5%[38.3 µM]	3.7µM*	i	25%
